Results: PubChem BioAssay AID1159580 (chemical genetic matrix, 2015)
Where “and” joins values, the source holds several entries; their conditions need not be identical. Equal values may be shown once. The campaign covered roughly 5,500 compounds. About 2,000 (36%) were called active. Roughly 18% stayed inconclusive and do not appear here. Rule as the data show it: active = normalized growth mostly below about 0.91 (no sharp cut-off); inconclusive = no clear call, values can overlap the other calls; inactive = mostly above about 0.92. This is one part of the list.

Assay: chemical genetic growth profiling, strain panel (AID 1159580);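 also: tested at 20 µM; growth read once vehicle control cultures reached saturation at 30 °C; 1 = growth at the plate median or of vehicle wells; lower values mean less growth of the strain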
Conditions: S. cerevisiae deletion strains, growth OD

Measured: normalized growth

CC(=O)CCCCn1c(=O)c2c(ncn2C)n(C)c1=O
inactive: locus YAL013W, strain DEP1, stronger effect = lower value 1.02 | locus YAL021C, strain ccr4, stronger effect = lower value 1.01 | locus YAL026C, strain drs2, stronger effect = lower value 1.01 | locus YAL030W, strain snc1, stronger effect = lower value 1.01 | locus YAL040C, strain CLN3, stronger effect = lower value 1 | locus YBL061C, strain skt5, stronger effect = lower value 1.01 | locus YBR009C, strain hhf1, stronger effect = lower value 1.02 | locus YBR021W, strain FUR4, stronger effect = lower value 0.991 | locus YBR023C, strain chs3, stronger effect = lower value 1.01 | locus YBR171W, strain sec66, stronger effect = lower value 1.04 | locus YBR229C, strain ROT2, stronger effect = lower value 1.02 | locus YBR231C, strain swc5, stronger effect = lower value 1.03 | locus YBR279W, strain paf1, stronger effect = lower value 1 | locus YCL011C, strain gbp2, stronger effect = lower value 1.01 | locus YCL016C, strain dcc1, stronger effect = lower value 1.01 | locus YCL029C, strain bik1, stronger effect = lower value 1.01 | locus YCL061C, strain MRC1 (second series), stronger effect = lower value 1.01 | locus YCL061C, strain MRC1, stronger effect = lower value 1.01 | locus YCL069W, strain vba3, stronger effect = lower value 1 | locus YCR088W, strain abp1, stronger effect = lower value 1.01 | locus YDL005C, strain med2, stronger effect = lower value 1.01 | locus YDL035C, strain GPR1, stronger effect = lower value 1.01 | locus YDL040C, strain nat1, stronger effect = lower value 1.01 | locus YDL074C, strain BRE1, stronger effect = lower value 1.04 | locus YDL101C, strain DUN1, stronger effect = lower value 1.02 | locus YDL185W, strain tfp1, stronger effect = lower value 0.999 | locus YDL192W, strain arf1, stronger effect = lower value 1 | locus YDR001C, strain nth1, stronger effect = lower value 1.01 | locus YDR069C, strain doa4, stronger effect = lower value 1.03 | locus YDR101C, strain arx1, stronger effect = lower value 1.01 | locus YDR137W, strain rgp1, stronger effect = lower value 1.03 | locus YDR150W, strain NUM1, stronger effect = lower value 1.02 and 0.998 | locus YDR159W, strain sac3, stronger effect = lower value 1.03 | locus YDR162C, strain NBP2, stronger effect = lower value 1.01 | locus YDR195W, strain ref2 1.02 | locus YDR297W, strain sur2, stronger effect = lower value 1.01 | locus YDR318W, strain mcm21, stronger effect = lower value 0.993 | locus YDR334W, strain swr1, stronger effect = lower value 1.02 | locus YDR335W, strain msn5, stronger effect = lower value 1.01 | locus YDR363W, strain ESC2, stronger effect = lower value 1 | locus YDR388W, stronger effect = lower value 0.999 | locus YDR392W, strain spt3, stronger effect = lower value 1.02 | locus YDR502C, strain sam2, stronger effect = lower value 1.01 | locus YEL003W, strain gim4, stronger effect = lower value 1.01 | locus YEL037C, strain rad23, stronger effect = lower value 1.01 | locus YEL061C, strain CIN8 (second series), stronger effect = lower value 1.01 | locus YEL061C, strain CIN8, stronger effect = lower value 1.01 | locus YER002W, strain NOP16, stronger effect = lower value 1.03 | locus YER015W, strain faa2, stronger effect = lower value 1.02 | locus YER016W, strain bim1, stronger effect = lower value 1.01 | locus YER110C, stronger effect = lower value 0.992 | locus YER111C, strain swi4, stronger effect = lower value 1.03 | locus YER155C, strain BEM2 (second series), stronger effect = lower value 1.02 | locus YER155C, strain BEM2, stronger effect = lower value 1.01 | locus YER167W, strain BCK2, stronger effect = lower value 1 | locus YFR010W, strain ubp6, stronger effect = lower value 1.01 | locus YGL078C, strain dbp3, stronger effect = lower value 1.01 | locus YGL086W, strain mad1, stronger effect = lower value 1.01 | locus YGL167C, strain pmr1, stronger effect = lower value 1.02 | locus YGL173C, strain kem1, stronger effect = lower value 1.02 | locus YGL227W, strain vid30, stronger effect = lower value 1.01 | locus YGL240W, strain doc1, stronger effect = lower value 1.03 | locus YGL248W, strain PDE1, stronger effect = lower value 1.03 | locus YGL253W, strain hxk2, stronger effect = lower value 1.02 | locus YGR078C, strain PAC10, stronger effect = lower value 1.02 | locus YGR135W, strain pre9, stronger effect = lower value 0.967 | locus YGR229C, strain SMI1, stronger effect = lower value 1.02 | locus YGR252W, strain gcn5, stronger effect = lower value 0.983 | locus YHR013C, strain ard1, stronger effect = lower value 1.04 | locus YHR027C, strain rpn1, stronger effect = lower value 1.02 | locus YHR030C, strain SLT2, stronger effect = lower value 1.02 and 0.994 | locus YHR079C, strain IRE1 (second series), stronger effect = lower value 1.01 | locus YHR079C, strain IRE1, stronger effect = lower value 0.99 | locus YHR094C, strain hxt1, stronger effect = lower value 0.995 | locus YHR129C, strain ARP1, stronger effect = lower value 1.02 | locus YHR142W, strain chs7, stronger effect = lower value 1.01 | locus YHR200W, strain rpn10, stronger effect = lower value 1 | locus YIL066C, strain RNR3, stronger effect = lower value 1.03 | locus YIL073C, strain SPO22, stronger effect = lower value 0.971 | locus YIL125W, strain kgd1, stronger effect = lower value 0.999 | locus YIR030C, strain dcg1, stronger effect = lower value 1.01 | locus YJL092W, strain hpr5, stronger effect = lower value 1.01 | locus YJL095W, strain BCK1 (second series), stronger effect = lower value 1 | locus YJL095W, strain BCK1, stronger effect = lower value 1.03 and 0.986 | locus YJL115W, strain asf1, stronger effect = lower value 1.01 | locus YJL129C, strain trk1, stronger effect = lower value 1.03 | locus YJL134W, strain LCB3, stronger effect = lower value 1 | locus YJL154C, strain vps35, stronger effect = lower value 1.01 | locus YJL164C, strain tpk1, stronger effect = lower value 1.02 | locus YJL166W, strain qcr8, stronger effect = lower value 1.01 | locus YJL168C, strain set2, stronger effect = lower value 0.99 | locus YJL187C, strain SWE1 (second series), stronger effect = lower value 1.03 | locus YJL187C, strain SWE1, stronger effect = lower value 1.01 | locus YJR043C, strain POL32, stronger effect = lower value 1.04
